Experiment [1] relates to Human papillomavirus type 1a protein E7 (residues 44-93). Description: HPV1a E7 fragment binders on microarrays, primary screen, biochemical, small-molecule microarray, residues 44-93, 635 nm fluorescence (AID 1108).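 Note: E7 fragment applied at 1 µg/mL in TBST for 1 h at 4 C; score combines spot fluorescence with its signal to noise ratio.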 To be noted: small-molecule microarray binding, fluorescence 635 nm; higher = more signal.
Experiment [2] can be described thus: modulators of HCV replicon luciferase signal, primary screen, HCV replication inhibitor project, Huh7 cells, luciferase reporter (AID 1109).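 Note: huh7 hepatoma cells harbouring a luciferase neomycin HCV replicon reporter; luciferase luminescence as measure of HCV replicon replication; test concentration not given here.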 The following applies: 48 h, higher = more signal. In general terms: Replicon systems follow genome replication, usually without infectious particles.
Experiment [3] concerns the target Left-right determination factor 2 (Homo sapiens) (UniProt O00292). The experiment in a line: LEFTY2 binders on small-molecule microarrays, primary screen, biochemical, small-molecule microarray, 635 nm fluorescence scan (AID 1110). To be noted: LEFTY2 binding, higher = more signal.
The target of experiment [4] is Calmodulin-1 (Homo sapiens) (UniProt P0DP23). The experiment in a line: CALM1 binders on microarrays, EGTA buffer, profiling panel, biochemical, small-molecule microarray, Cy5-labelled CALM1 (AID 1111).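 Note: labelled calmodulin applied in Tris saline Tween buffer holding calcium plus EGTA and DTT.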 To be noted: Cy5-CALM1 binding fluorescence, higher = more signal.
Experiment [5] has the same target. The experiment in a line: calcium-bound CALM1 binders on microarrays, profiling panel, artefact control for SMM control-protein annotation, biochemical, small-molecule microarray, Cy5-labelled CALM1, plus calcium (AID 1112).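 Note: score merges spot fluorescence with signal to noise from triplicate slides.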 The following applies: Cy5-CALM1 binding fluorescence, higher = more signal.
A short description of experiment [6]: small-molecule microarray binders of probe aWnt5a, primary screen, biochemical, biotinylated probe, 635/667 nm fluorescence (AID 1113).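 Note: score merges 667 nm fluorescence intensity with signal-to-noise per printed feature.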 The following applies: higher = more signal.
Experiment [7] is described as follows: small-molecule microarray binders of probe aShh, primary screen, biochemical, biotinylated probe, 635/667 nm fluorescence (AID 1114).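 Note: probe is biotin-labelled aShh protein from a stem cell growth factor screen; measures binding of labelled protein to compounds printed on the slide; score merges feature fluorescence at 667 nm with signal-to-noise.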 The following applies: higher = more signal.
A short description of experiment [8]: small-molecule microarray binders of probe aNog, primary screen, biochemical, biotinylated probe, 635/667 nm fluorescence (AID 1115).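 Note: probe is biotinylated aNog protein used at 0.15 µg/mL for 1 h at 4 C; z-score combines 667 nm fluorescence of each spot with its signal to noise.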 The following applies: higher = more signal.
In experiment [9] the target is Torsin-1A-interacting protein 1 (Homo sapiens) (UniProt Q5JTV8). The experiment in a line: LAP1 binders from COS7 cell lysate, primary screen, small-molecule microarray, 635/667 nm fluorescence (AID 1116). To be noted: COS7-hLAP1 lysate binding, 635 nm fluorescence, higher = more signal.
Torsin-1A-interacting protein 1 (Homo sapiens), sequence (Q5JTV8 whole entry, looked up): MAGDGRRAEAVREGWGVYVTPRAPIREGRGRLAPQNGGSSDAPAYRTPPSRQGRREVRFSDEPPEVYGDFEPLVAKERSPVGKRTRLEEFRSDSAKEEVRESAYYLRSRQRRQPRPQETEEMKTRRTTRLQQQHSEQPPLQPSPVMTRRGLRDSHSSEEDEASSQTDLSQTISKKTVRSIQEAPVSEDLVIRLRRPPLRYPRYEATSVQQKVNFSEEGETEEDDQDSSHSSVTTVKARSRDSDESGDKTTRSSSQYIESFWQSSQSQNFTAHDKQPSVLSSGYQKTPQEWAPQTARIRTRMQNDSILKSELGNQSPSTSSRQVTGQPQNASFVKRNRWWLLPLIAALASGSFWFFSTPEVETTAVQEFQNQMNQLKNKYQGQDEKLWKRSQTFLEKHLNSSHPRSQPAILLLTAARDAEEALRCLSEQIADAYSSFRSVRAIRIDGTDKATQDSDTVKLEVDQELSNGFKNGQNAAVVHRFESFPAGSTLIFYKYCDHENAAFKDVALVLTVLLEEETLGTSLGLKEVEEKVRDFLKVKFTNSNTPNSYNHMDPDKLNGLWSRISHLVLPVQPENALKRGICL
Experiment [10] addresses Alpha-bungarotoxin (Bungarus multicinctus) (UniProt P60615). The experiment in a line: alpha-bungarotoxin binders on microarray, profiling panel, artefact control for SMM control protein annotation, biochemical, small-molecule microarray, Alexa647 label, 635/667 nm fluorescence (AID 1117). The following applies: alpha-BTX-A647 binding fluorescence, higher = more signal.

This note sets out measurements from PubChem BioAssay.

Left-right determination factor 2 (Homo sapiens), sequence (O00292 whole entry, looked up): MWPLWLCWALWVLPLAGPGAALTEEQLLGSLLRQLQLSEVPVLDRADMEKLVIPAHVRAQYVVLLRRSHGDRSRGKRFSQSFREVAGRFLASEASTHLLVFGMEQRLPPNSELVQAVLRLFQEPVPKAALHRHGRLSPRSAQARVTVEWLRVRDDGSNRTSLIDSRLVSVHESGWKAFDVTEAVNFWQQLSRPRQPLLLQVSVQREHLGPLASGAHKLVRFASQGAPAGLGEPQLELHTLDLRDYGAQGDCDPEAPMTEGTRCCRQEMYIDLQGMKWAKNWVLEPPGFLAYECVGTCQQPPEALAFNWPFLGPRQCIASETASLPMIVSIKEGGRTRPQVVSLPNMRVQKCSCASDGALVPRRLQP
Alpha-bungarotoxin (Bungarus multicinctus), sequence (P60615 whole entry, looked up): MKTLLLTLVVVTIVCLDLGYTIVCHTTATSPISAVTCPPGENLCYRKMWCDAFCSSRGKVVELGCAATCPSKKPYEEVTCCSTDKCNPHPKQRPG

For the molecule `CC(=O)NCCCC[C@@H]1NC(=O)[C@@H]2C[C@H](C(=O)NCCCCCNC(=O)CS)[C@H](c3cccc(OCCO)c3)N2C1=O`, the composite z-score was -0.0596 in experiment [1]; 0.837 in experiment [3]; -0.646 in experiment [4]; -0.754 in experiment [5]; -0.214 in [6]; -0.0533 in experiment [7]. The composite z-score is -0.0533 in [8], -0.443 in experiment [9] and -0.0629 in experiment [10]. In addition, the z-score in experiment [2] is -0.652.
Turning to `O=C1C[C@@](C(=O)NCCN2CCOCC2)(c2ccc([N+](=O)[O-])cc2)[C@@H](c2ccc(CO)cc2)N1CC12CC3CC(CC(C3)C1)C2`, the composite z-score was 1.47 in experiment [1]; 0.745 in [3]; 1.06 in [4]; -0.0933 in [5]; -0.0445 in experiment [6]; -0.16 in [7]. The composite z-score is -0.377 in [8], 0.651 in experiment [9] and 1.7 in experiment [10]. This molecule had a z-score in experiment [2] of -3.14.
Turning to `COCCCNC(=O)[C@@]1(C)c2ccccc2C(=O)N(C(C)C)[C@H]1c1ccc(CO)cc1`, the composite z-score in [1] is 0.761; in [3] it was 0.577; in [4] it was -0.342; in experiment [5], -0.574; in experiment [6] it was -0.152; in experiment [7], -0.01. Further, the composite z-score in [8] was -0.0247; in experiment [9], 0.999; in experiment [10] it was 0.547. For the same molecule, the z-score in [2] is -0.659.
As for `C=C(CCCC)/C(=C/C[C@@H](OC(C)=O)c1ccc(OCCO)cc1)c1cnc2ccccc2c1`, the composite z-score in [1] is 1.13; in experiment [3], 0.285; in experiment [4], -0.276; in experiment [5] it was -0.642; in [6] it was -0.0735; in experiment [7] it was -0.214. Besides, the composite z-score is -0.158 in [8], 0.887 in experiment [9] and 1.29 in experiment [10]. In experiment [2], this molecule displayed a z-score of -1.44.
As to `CCOC(=O)C[C@H]1[C@H](OC(=O)c2ccc(C(=O)c3ccccc3)cc2)[C@@H](NC(=O)CC(C)C)c2cc(OCCCO)ccc2N1C(=O)c1ccc2ccccc2n1`, the composite z-score in experiment [1] was 1.15; in [3] it was 0.592; in experiment [4] it was 0.711; in experiment [5], -0.297; in experiment [6] it was -0.0704; in experiment [7], -0.0793. Also, the composite z-score in experiment [8] was -0.318; in experiment [9], 0.547; in experiment [10], 0.719. Besides, the z-score in [2] was -1.22.
Regarding `CC(C)NC(=O)[C@@]1(C)c2ccccc2C(=O)N(Cc2cc(C(F)(F)F)cc(C(F)(F)F)c2)[C@H]1c1ccc(CO)cc1`, the composite z-score is 1.02 in experiment [1]; -0.826 in experiment [3]; 0.226 in [4]; 0.764 in experiment [5]; -0.101 in [6]; -0.0398 in experiment [7]. Moreover, the composite z-score in experiment [8] is 1.07; in experiment [9] it was 0.454; in experiment [10] it was -0.361. The same molecule yielded a z-score in [2] of -0.319.
On to `OCCCC1=CC(c2cccs2)N(Cc2cc3c(cc2Br)OCO3)CC1` (stereo not given), for which the composite z-score in [1] is 0.172; in [3], -0.0241; in experiment [4] it was 0.0466; in experiment [5], -0.16; in [6], -0.137; in experiment [7] it was -0.0011. For the same molecule, the composite z-score was -0.105 in [8], 0.26 in [9] and 1.36 in [10]. Besides, the z-score in [2] is -0.807.
Turning to `Cc1ccc(S[C@]2(C(=O)NCCCN(C)C)CC(=O)N(Cc3cc(C(F)(F)F)cc(C(F)(F)F)c3)[C@@H]2c2ccc(CO)cc2)cc1`, the composite z-score in experiment [1] is -0.224; in experiment [3], -0.286; in [4] it was 0.136; in [5], 0.499; in experiment [6], -0.152; in experiment [7], -0.0769. For the same molecule, the composite z-score in experiment [8] is -0.29; in experiment [9], 0.523; in experiment [10], 0.182. The same molecule showed a z-score in experiment [2] of 0.478.
Turning to `CN(C)CCCC[C@@H]1NC(=O)[C@@H]2C[C@H](C(=O)NCCCCCCN)[C@H](c3cccc(OCCO)c3)N2C1=O`, the composite z-score in [1] was 1.29; in [3], 0.45; in experiment [4], 1.23; in experiment [5], 0.827; in experiment [6], -0.0455; in [7], 0.876. Further, the figures for the composite z-score in experiment [8], in experiment [9] and in [10] were 1.13, 2.88 and 2.63, respectively. Moreover, the z-score in [2] is 0.484.
With `COc1cc(NN2C(C(O)c3ccco3)C=CC3C(=O)N(c4ccccc4)C(=O)C32)cc(OC)c1OC` (stereo not given), the composite z-score was -0.271 in experiment [1]; -0.198 in experiment [3]; -0.3 in experiment [4]; -0.657 in [5]; -0.213 in [6]; -0.29 in experiment [7]. Also, the composite z-score was 0.133 in experiment [8], 1.05 in experiment [9] and 0.425 in experiment [10]. Further, in experiment [2], the z-score is -0.937.
`COCCOC(=O)N1C(=O)[C@@]2(c3cc(C#Cc4ccc(OC)cc4)ccc31)[C@H](c1ccc(OCCO)cc1)N1[C@H](c3ccccc3)[C@H](c3ccccc3)OC(=O)[C@H]1[C@@H]2C(=O)N1CCN(c2ncccn2)CC1`: the composite z-score in experiment [1] is 0.819; in [3], 1.08; in experiment [4], 1.12; in experiment [5], 0.715; in experiment [6] it was -0.0585; in [7] it was -0.26. Also, the composite z-score turned out to be 0.0308 in [8], 0.391 in experiment [9] and 0.953 in experiment [10]. Further, the z-score in experiment [2] was -1.45.
As to `NCCCCCCNC(=O)[C@@H]1C[C@@H]2C(=O)NCC(=O)N2[C@@H]1c1ccc(O)cc1`, the composite z-score is 1.29 in [1]; 1.14 in experiment [3]; 0.584 in experiment [4]; -0.0301 in experiment [5]; -0.142 in experiment [6]; 0.0469 in experiment [7]. Further, the composite z-score in experiment [8] is -0.566; in experiment [9] it was 0.715; in [10], 1.41. The z-score in experiment [2] was 0.279.
As for `CCCCCCc1nc(-c2cc(C)c(OC)c(C)c2)cc2c1[Si](C(C)C)(C(C)C)OC2`, the composite z-score in experiment [1] is 0.0047; in [3] it was -0.21; in experiment [4], -0.268; in experiment [5] it was -0.256; in [6], -0.124; in experiment [7], -0.273. Moreover, the figures for the composite z-score in [8], in experiment [9] and in experiment [10] were -0.244, -0.359 and 0.19, respectively. In experiment [2], the z-score was determined as 0.777.
